From PubChem BioAssay (Tox21)
Values joined by “and” are separate entries in the source; they are usually repeats but may differ in a detail not shown here. Identical values can stand only once. Values without a mark were called inactive. Inconclusive results are not listed. Where a call stands in place of a potency, no number is given. Active and inactive are the calls of the source. Unless noted, calls follow the shape of the dose curve; as a rule, active = well fitted curve in the direction sought with a large enough effect in the repeat runs; inconclusive = weak or mixed curves; inactive = no such curve, though single readings can be large; an effect the other way counts as inactive or inconclusive.

How the values were obtained:
[1] = qHTS assay for small molecule agonists of the p53 signaling pathway - cell viability (AID 651633; calls by dose curve; also: nearly all actives have a fitted effect of over 30% in size; also: potency is read from the fitted curve at half-maximal effect)
In short: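 p53RE-bla cells were treated with compound for 16 hours at 37 C. Cytotoxicity was then measured as CellTiter-Glo luminescence after 30 min at room temperature.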

[2] = qHTS assay for small molecules that induce genotoxicity in human embryonic kidney cells expressing luciferase-tagged ATAD5 - cell viability (AID 651634; calls by dose curve; also: nearly all actives have a fitted effect of over 25% in size; also: potency is read from the fitted curve at half-maximal effect)
In short: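 HEK293T cells expressing luciferase-tagged ATAD5 were exposed to compound or DMSO for 15.5 hr at 37C, 5% CO2. Viability was then read as live-cell protease activity by CellTiter-Fluor fluorescence after 30 min at 37C.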

[3] = qHTS assay to test for compound auto fluorescence at 590 nm (red) in HepG2 cells (AID 720674)
In short: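 Fluorescence at 590 nm emission following 540 nm excitation was recorded from HepG2 wells one hour after compound transfer, with DMSO-only wells as vehicle and Rose Bengal sodium equivalency as the scale.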

[4] = qHTS assay to test for compound auto fluorescence at 535 nm (green) in HepG2 cells (AID 720675)
[5] = qHTS assay to test for compound auto fluorescence at 460 nm (blue) in HEK293 cells (AID 720678)
In short: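 After cell attachment (4-5 hr, 37C), compounds were pinned onto HEK293 monolayers in 10% dialyzed FBS medium. The blue channel (405/460 nm) was read following overnight culture. Equivalency was calculated against triamterene.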

[6] = qHTS assay to test for compound auto fluorescence at 590 nm (red) in HEK293 cells (AID 720679)
In short: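 Plates of HEK293 cells (10% dialyzed FBS) are treated with 23 nL compound or DMSO vehicle after a 4-5 hr attachment period, incubated overnight at 37C, and read for red fluorescence at 540/590nm.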

[7] = qHTS assay to test for compound auto fluorescence at 535 nm (green) in HEK293 cells (AID 720680)
[8] = qHTS assay to test for compound auto fluorescence at 460 nm (blue) in HEK293 cell free culture (AID 720681)
In short: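 Compounds were added to cell-free DMEM with 10% FBS and fluorescence read directly. The blue channel used 405 nm excitation and 460 nm emission, with triamterene as the reference fluorophore.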

[9] = qHTS assay to test for compound auto fluorescence at 535 nm (green) in HEK293 cell free culture (AID 720682)
In short: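 No cells present: wells hold DMEM supplemented with 10% FBS, into which compound or vehicle is pinned. Green emission is then recorded (485 nm excitation, 535 nm emission) and scaled to fluorescein.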

[10] = qHTS assay to test for compound auto fluorescence at 590 nm (red) in HEK293 cell free culture (AID 720683)
In short: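 Cell-free wells of DMEM with 10% FBS received compound, and intrinsic fluorescence was read at excitation/emission 540/590 nm. Values expressed as equivalence to Rose Bengal sodium.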

[11] = qHTS assay to test for compound auto fluorescence at 460 nm (blue) in HepG2 cell free culture (AID 720685)
In short: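 Compound (23 nL) or DMSO pinned into cell-free MEM with 10% FBS; blue fluorescence read at 405/460 nm excitation/emission, expressed as auto-fluorescence equivalency to triamterene.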

[12] = qHTS assay to test for compound auto fluorescence at 535 nm (green) in HepG2 cell free culture (AID 720686)
[13] = qHTS assay to test for compound auto fluorescence at 460 nm (blue) in HepG2 cells (AID 720687)
In short: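 HepG2 cells in MEM with 10% FBS, attached overnight at 37 C, were exposed to compound or DMSO for 1 hr at 37 C, 5% CO2. Blue fluorescence was read at 405/460 nm, with triamterene as reference fluorophore.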

[14] = qHTS assay for small molecules that induce genotoxicity in human embryonic kidney cells expressing luciferase-tagged ATAD5 (AID 651632); also: nearly all actives have a fitted effect of over 15% in size; also: potency is read from the fitted curve at half-maximal effect
In short: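 HEK293T cells carrying a luciferase reporter tagged to ATAD5 were exposed to compound or DMSO vehicle for 16 hr at 37C, 5% CO2. Amplite was added, and after 30 min at room temperature luciferase activity was read as a marker of ATAD5 induction.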

[15] = qHTS assay to test for compound auto fluorescence at 590 nm (red) in HepG2 cell free culture (AID 720684)
In short: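 Compound was pinned into wells holding MEM with 10% FBS and no cells, and red fluorescence was read at Ex/Em 540/590 nm. Signal is expressed as auto fluorescence equivalency relative to Rose Bengal sodium.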

[16] = target: Glucocorticoid receptor (Homo sapiens) (UniProt P04150); test: qHTS assay to identify small molecule agonists of the glucocorticoid receptor (GR) signaling pathway (AID 720691; active = well fitted activation curve with a large enough effect in the signal ratio in the repeat runs, not every such curve was filed as active; the % refers to the signal ratio)
In short: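 GR-bla HeLa cells (beta-lactamase reporter under glucocorticoid response element) were plated 4 h at 37 C/5% CO2, given compounds in DMSO, and incubated 18 h at 37 C. LiveBLAzer B/G FRET substrate was added for 2 h at room temperature, then fluorescence intensity read.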

[17] = qHTS assay for small molecule disruptors of the mitochondrial membrane potential - cell viability (AID 720634; calls by dose curve; also: nearly all actives have a fitted effect of over 20% in size; also: potency is read from the fitted curve at half-maximal effect)
In short: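 HepG2 cells seeded overnight at 37 C, then exposed to compound or DMSO for 1 hr at 37 C, 5% CO2. m-MPI dye added, then CellTiter-Glo for 30 min at room temperature; viability read as ATP luminescence.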

[18] = qHTS assay for small molecule disruptors of the mitochondrial membrane potential (AID 720635); also: potency is read from the fitted curve at half-maximal effect
In short: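 HepG2 cells exposed to compound 1 hr at 37C, then Mito-MPS dye 30 min. Ratio read of aggregate (540/590 nm) versus monomer (490/535 nm) fluorescence.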

[19] = target: Glucocorticoid receptor (Homo sapiens) (UniProt P04150); test: qHTS assay to identify small molecule antagonists of the glucocorticoid receptor (GR) signaling pathway (AID 720692; active = well fitted inhibition curve with a large enough effect in the signal ratio in the repeat runs, not every such curve was filed as active; the % refers to the signal ratio)
In short: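 GR-bla HeLa cells (beta-lactamase reporter under glucocorticoid response element) were pre-plated 4 h at 37 C, treated with compounds plus 5 nM dexamethasone (final) for 18 h, then read by LiveBLAzer B/G FRET fluorescence after 2 h.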

Sequence of Glucocorticoid receptor (Homo sapiens) (P04150 whole entry, looked up): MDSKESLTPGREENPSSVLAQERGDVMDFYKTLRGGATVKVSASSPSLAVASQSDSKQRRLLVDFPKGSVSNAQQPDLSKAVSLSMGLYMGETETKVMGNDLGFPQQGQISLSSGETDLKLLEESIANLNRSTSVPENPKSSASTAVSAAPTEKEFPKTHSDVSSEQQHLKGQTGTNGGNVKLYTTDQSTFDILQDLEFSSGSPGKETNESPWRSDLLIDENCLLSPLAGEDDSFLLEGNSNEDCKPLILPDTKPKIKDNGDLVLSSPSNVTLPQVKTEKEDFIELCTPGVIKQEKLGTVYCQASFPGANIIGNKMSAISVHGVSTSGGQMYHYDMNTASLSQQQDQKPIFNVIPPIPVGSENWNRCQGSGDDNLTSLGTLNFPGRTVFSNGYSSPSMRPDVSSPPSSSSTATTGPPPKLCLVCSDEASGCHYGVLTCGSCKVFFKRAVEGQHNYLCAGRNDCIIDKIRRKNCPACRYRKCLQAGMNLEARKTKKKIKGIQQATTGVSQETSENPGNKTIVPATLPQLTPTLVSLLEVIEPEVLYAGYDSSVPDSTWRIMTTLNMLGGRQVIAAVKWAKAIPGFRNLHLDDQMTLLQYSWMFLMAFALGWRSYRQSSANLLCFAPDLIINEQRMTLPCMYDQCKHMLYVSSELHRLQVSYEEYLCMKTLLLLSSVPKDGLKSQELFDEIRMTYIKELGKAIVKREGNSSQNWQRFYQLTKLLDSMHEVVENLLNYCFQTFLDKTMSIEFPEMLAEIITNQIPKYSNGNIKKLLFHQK

## CC1(C)[C@H](C(=O)O[C@H](C#N)c2cccc(Oc3ccccc3)c2)[C@@H]1C=C(Br)Br
[1]
  Potency: inactive
[2]
  Potency: inactive
[3]
  outcome: inactive
[4]
  outcome: inactive
[5]
  outcome: inactive
[6]
  outcome: inactive
[7]
  outcome: inactive
[8]
  outcome: inactive
[9]
  outcome: inactive
[10]
  outcome: inactive
[11]
  outcome: inactive
[12]
  outcome: inactive
[13]
  outcome: inactive

## CCCN(CCOc1c(Cl)cc(Cl)cc1Cl)C(=O)n1ccnc1
[14]
  Potency: inactive
[1]
  Potency: inactive
[2]
  Potency: inactive
[3]
  outcome: inactive
[4]
  outcome: inactive
[5]
  outcome: inactive
[6]
  outcome: inactive
[7]
  outcome: inactive
[8]
  outcome: inactive
[9]
  outcome: inactive
[10]
  outcome: inactive
[15]
  outcome: inactive
[11]
  outcome: inactive
[12]
  outcome: inactive
[13]
  outcome: inactive
[16]
  Potency: inactive

## CC(=O)NNc1ccccc1
[1]
  Potency: inactive
[2]
  Potency: 10.8 µM (active)
[17]
  Potency: inactive
[3]
  outcome: inactive
[4]
  outcome: inactive
[5]
  outcome: inactive
[6]
  outcome: inactive
[7]
  outcome: inactive
[8]
  outcome: inactive
[9]
  outcome: inactive
[10]
  outcome: inactive
[15]
  outcome: inactive
[11]
  outcome: inactive
[12]
  outcome: inactive
[13]
  outcome: inactive

## CN1CC[C@]23c4c5ccc(O)c4O[C@H]2[C@@H](O)C=C[C@H]3[C@H]1C5
[14]
  Potency: inactive
[2]
  Potency: inactive
[17]
  Potency: inactive
[18]
  Potency: inactive
[3]
  outcome: inactive
[4]
  outcome: inactive
[5]
  outcome: inactive
[6]
  outcome: inactive
[7]
  outcome: inactive
[8]
  outcome: inactive
[9]
  outcome: inactive
[10]
  outcome: inactive
[15]
  outcome: inactive
[11]
  outcome: inactive
[12]
  outcome: inactive
[13]
  outcome: inactive
[16]
  Potency: inactive

## CC(Oc1cc(Cl)c(Cl)cc1Cl)C(=O)O (configuration not stated)
[14]
  Potency: inactive
[1]
  Potency: inactive
[2]
  Potency: inactive
[17]
  Potency: inactive
[3]
  outcome: inactive
[4]
  outcome: inactive
[5]
  outcome: inactive
[7]
  outcome: inactive
[8]
  outcome: inactive
[9]
  outcome: inactive
[10]
  outcome: inactive
[15]
  outcome: inactive
[11]
  outcome: inactive
[12]
  outcome: inactive
[13]
  outcome: inactive
[16]
  Potency: inactive
[19]
  Potency: inactive

## Nc1ccccc1C(=O)OCCc1ccccc1
[14]
  Potency: 1.09 µM (active) and 433 nM (active)
[1]
  Potency: inactive
[2]
  Potency: inactive
[18]
  Potency: 48.8 µM (active) and 43.3 µM (active)
[3]
  outcome: inactive
[4]
  outcome: inactive
[5]
  outcome: inactive
[6]
  outcome: inactive
[7]
  outcome: inactive
[8]
  outcome: inactive
[9]
  outcome: inactive
[10]
  outcome: inactive
[15]
  outcome: inactive
[11]
  outcome: inactive
[12]
  outcome: inactive
[13]
  outcome: inactive
[16]
  Potency: inactive
[19]
  Potency: inactive

## C[CH2][Hg][S]c1ccccc1C(=O)O
[1]
  Potency: 3.35 µM (active) and 2.43 µM (active)
[2]
  Potency: 11.9 µM (active) and 27.3 µM (active)
[17]
  Potency: 13.3 µM (active) and 15.4 µM (active)
[18]
  Potency: 11.9 µM (active) and 15.4 µM (active)
[3]
  outcome: inactive
[4]
  outcome: inactive
[5]
  outcome: inactive
[6]
  outcome: inactive
[7]
  outcome: inactive
[8]
  outcome: inactive
[9]
  outcome: inactive
[10]
  outcome: inactive
[15]
  outcome: inactive
[11]
  outcome: inactive
[12]
  outcome: inactive
[13]
  outcome: inactive

## O=C(O)C(O)C(O)C(=O)O (configuration not stated)
[14]
  Potency: inactive
[2]
  Potency: inactive
[17]
  Potency: inactive
[3]
  outcome: inactive
[4]
  outcome: inactive
[5]
  outcome: inactive
[6]
  outcome: inactive
[7]
  outcome: inactive
[8]
  outcome: inactive
[9]
  outcome: inactive
[10]
  outcome: inactive
[15]
  outcome: inactive
[11]
  outcome: inactive
[12]
  outcome: inactive
[13]
  outcome: inactive
